tim23-1 inh = growth inhibitors of tim23-1 mutant yeast; S. cerevisiae tim23-1 growth, BacTiter-Glo luminescence, 24 h; AID 463212; 330,000 tested, 1.3% active; inhibition, % at 20 µM;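 active means growth inhibition of the mutant yeast at or above 50%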;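 further: temperature-sensitive mutant grown at 25 °C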
V-ATPase pHluor = regulators of yeast V-ATPase proton transport; S. cerevisiae, pHLuorin cytosolic pH fluorescence; response, % at 10 µM; 350,000 tested, 0.37% active; in the data active means response mostly above about 7.3%, no sharp cut-off; inactive means mostly below about 5.4%; further: actives read high
NALP3 yeast inh = inhibitors of NALP3 inflammasome in yeast; Yeast reconstituted NLRP3/ASC/caspase-1, beta-gal luminescence, 24 h; inhibition, % at 10 µM; 330,000 tested, 0.39% active; AID 2825;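 active means inhibition of 50% or more; inactive means inhibition below 50%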
TIM10 inh = inhibits growth of TIM10 yeast strain. S. cerevisiae TIM10 strain growth, BacTiter-Glo luminescence, 24 h. inhibition, % at 10 µM. 330,000 tested, 1.4% active;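 active means inhibition of 40% or more at the single tested concentration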;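 further: wild-type TIM10 isogenic control strain grown at permissive 25 °C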
tim10-1 inh = inhibits growth of tim10-1 mutant yeast. S. cerevisiae tim10-1 ts strain growth, BacTiter-Glo, 24 h. inhibition, % at 20 µM. 330,000 tested, 2.2% active;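 active means inhibition of at least 40%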;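 further: mutant grown at 25 °C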
NALP1 yeast inh = blocks the NALP1 inflammasome reconstituted in yeast; S. cerevisiae NALP1/ASC/caspase-1 growth, X-gal OD620, 72 h; inhibition, % at 10 µM; 280,000 tested, 0.61% active; AID 2071; in the data active means inhibition mostly above about 24%, no sharp cut-off; inactive means mostly below about 32%
tim10-1 confirm = confirmation of tim10-1 mutant yeast growth inhibitors. shares compounds with tim10-1 inh. S. cerevisiae tim10-1 ts strain growth, BacTiter-Glo, 24 h. inhibition, % at 20 µM. 7,400 tested, 56% active. AID 463213;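 active means inhibition of yeast growth at or above a set limit in either of two repeat tests at 20 µM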;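 further: tim10-1 mutant grown at permissive 25 °C to find synthetic lethal compounds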
Large screens that a line does not name were inactive (follow-up assays come after a bar, where shown). In the library only some 4.2% were active in any assay of this set; here they are far more common.

CC(=O)c1cccc(NC(=O)c2cc(Cl)sc2Cl)c1	tim10-1 inh 42.5 | tim10-1 confirm inactive
Cc1nc(C(=O)NNC(=O)c2ccc(C(F)(F)F)cc2)cs1	none (no result: NALP1 yeast inh)
Cc1nc(CS(=O)(=O)c2ccc(Cl)cc2)cc(N2CCOCC2)n1	none
Cc1ccc(SCCN2CCC(C(C)(C)C)CCC2=O)cc1 (centres undefined)	tim10-1 inh 45 | tim10-1 confirm inactive
O=C1CN(C(=O)c2cc(Br)c(Br)s2)c2ccccc2N1	none
O=C(COc1cccc(C(F)(F)F)c1)Nc1nnc(C2CC2)s1	none (no result: NALP1 yeast inh)
N/C(=N\OC(=O)C1CCCCC1)c1ccncc1	none
COc1ccccc1N1CCN(c2ncnc3c2oc2ccccc23)CC1	none
Cc1cc(SCC(=O)NC(=O)NCc2ccco2)nc2c(C)cccc12	none
CCN(C(=O)c1ccc2c(Cl)c3c(nc2c1)CCC3)c1cccc(C)c1	none (no result: tim23-1 inh, V-ATPase pHluor, NALP3 yeast inh, TIM10 inh, tim10-1 inh)
COCCNC(=O)c1csc2c1CCCC2	none
COc1ccc(/C=C/C(=O)c2ccccc2)cc1Cn1nnc2ccccc21	tim10-1 inh 59 | tim10-1 confirm 45
Cc1ccc(-c2csc3ncnc(Nc4ccc(N5CCOCC5)cc4)c23)cc1	tim10-1 inh 40 | tim10-1 confirm 36
N#Cc1ccc(C(=O)N2CCN(C(=O)C3CCCO3)CC2)cc1 (centres undefined)	none (no result: NALP1 yeast inh)
c1ccc(OCc2nnc3sc(-c4cccs4)nn23)cc1	tim10-1 inh 47 | tim10-1 confirm inactive
CCCCCCCCNC(=O)/C(C#N)=C/c1ccc(SC)cc1	tim10-1 inh 50 | tim10-1 confirm 38
O=C(Nc1cccc(-c2ccc(N3CCOCC3)nn2)c1)c1ccc(Cl)cc1	none (no result: NALP1 yeast inh)
N/C(=N\OC(=O)c1ccccc1Cl)c1cccc([N+](=O)[O-])c1	tim10-1 inh 50 | tim10-1 confirm 66
O=C(NCc1ccc2c(c1)OCO2)c1ccc(Br)o1	none
COc1cc(CNc2cccc3[nH]c(C(F)(F)F)nc23)cc(OC)c1	tim10-1 inh 42 | tim10-1 confirm inactive
C/C(CC(=O)Nc1ccc(C)c(Cl)c1)=N\NC(=O)c1ccco1	tim10-1 inh 41 | tim10-1 confirm inactive
O=C(c1ccc(Oc2ccccc2)cc1)c1nc2c(n1O)CCCC2	tim10-1 inh 41 | tim10-1 confirm inactive
CCCn1nnc(NC(=O)/C=C/c2ccccc2)n1	none
c1ccc2c(c1)CCCN2Cc1nnnn1CC1CCCO1 (centres undefined)	none
O=C(CSc1nc(-c2ccccc2)cs1)N1CCN(C(=O)c2ccco2)CC1	tim10-1 inh 44 | tim10-1 confirm inactive
O=C(OCCOc1cccc(Cl)c1)C1CCN(S(=O)(=O)c2ccccc2)CC1	tim10-1 inh 44 | tim10-1 confirm inactive
CCC(C)Sc1ccc(-c2nc3cnccn3c2NC2CCCCC2)cc1 (centres undefined)	none (no result: NALP1 yeast inh)
CCCN1C(=O)SC(CC(=O)Nc2ccc(C)cc2)C1=O (centres undefined)	none
Cc1nc2ncnn2c(C)c1Cc1c(Cl)cccc1Cl	none
COC(=O)C1=C(C)N(C(C)c2ccccc2)C(=O)C1 (centres undefined)	none
COc1cccc(C(=O)Nc2ccc3c(c2)OCO3)c1OC	none
CCC(C(=O)OC)n1cnc2c(cnn2-c2ccc(Cl)cc2)c1=O (centres undefined)	none
CN(Cc1ccccc1)S(=O)(=O)c1ccc2c(c1)OCCO2	tim10-1 inh 41.7 | tim10-1 confirm inactive
CCOC(=O)C(=O)C1=C(N2CCOCC2)/C(=C\c2cccc([N+](=O)[O-])c2)CC1	tim10-1 inh 41 | tim10-1 confirm inactive
COc1ccc(-c2cc(C(=O)N3CCCCCC3)c3cc(C)ccc3n2)cc1	tim10-1 inh 40 | tim10-1 confirm inactive
C=C1CCC[C@]2(C)C[C@H]3OC(=O)C(CNC(CC)CO)[C@H]3CC12 (some centres undefined)	tim10-1 inh 52 | tim10-1 confirm 45
Cc1ccc2oc(=O)n(CCCOc3ccccc3C)c2c1	none
Cc1cccc(NS(=O)(=O)c2cc3c4c(c2)CCC(=O)N4CCC3)c1	none (no result: NALP1 yeast inh)
COc1ccc(C(=O)/C=C2/c3ccccc3CC(C)(C)N2C)cc1	tim10-1 inh 47 | tim10-1 confirm inactive
CCN1C(Nc2ccccc2)=NC[C@@H]1Cc1ccccc1	none
COC(=O)c1ccc(COc2ccccc2/C=C(\C#N)C(=O)Nc2ccc(C)cc2C)cc1	none
Cc1cc(=O)[nH]c2c3ccccc3nn12	none
C=C1CCC[C@]2(C)C[C@H]3OC(=O)C(CN(C)CC(OC)OC)[C@H]3CC12 (some centres undefined)	tim10-1 inh 42 | tim10-1 confirm 41
CCOc1ccc(C(=O)/C=C/c2cc(OC)c(OC)c(OC)c2)cc1	tim10-1 inh 45 | tim10-1 confirm inactive
O=C(c1ccccc1)c1sc(N2CCCCCC2)nc1-c1ccccc1	tim10-1 inh 43 | tim10-1 confirm inactive
Cc1ccc(S(=O)(=O)N2[C@@H](c3ccc(F)cc3)C(C(=O)O)=CC[C@H]2c2cccc(C)c2)cc1	none (no result: NALP1 yeast inh)
CC(C)(C)n1nnnc1C(c1cccnc1)N(Cc1ccccc1)Cc1cccs1 (centres undefined)	tim10-1 inh 56.3 | tim10-1 confirm 33.0
Cc1ccc(CN2CCSc3ccc(C(=O)N4CCOCC4)cc32)cc1	tim10-1 inh 41.0 | tim10-1 confirm inactive
Cc1ccc(C(=O)N2c3ccccc3OCC2C)cc1 (centres undefined)	none
CSCCC(=O)N1CCCC(CNC(=O)c2ccc(-c3ccccc3)cc2)C1 (centres undefined)	tim10-1 inh 40.1 | tim10-1 confirm inactive
CCOC(=O)C1CCN(C(=O)c2oc3ccc4c(c3c2C)C(O)CC2(CCCCC2)O4)CC1 (centres undefined)	tim10-1 inh 54 | tim10-1 confirm 33
S=c1[nH]nc(COc2ccccc2)n1/N=C/c1cccs1	tim10-1 inh 42 (no result: NALP1 yeast inh) | tim10-1 confirm inactive
Clc1ccc(C2=CC(c3ccco3)n3ncnc3N2)cc1 (centres undefined)	tim10-1 inh 43 | tim10-1 confirm 33
C=CCn1c(SCc2ccc(C(=O)Nc3nccs3)cc2)nnc1-c1ccc(C)c(Cl)c1	none
CCOC(=O)N1CCN(c2ccc(F)cc2[N+](=O)[O-])CC1	none
CCOC(=O)c1oc2nc(CC(C)C)c3c(c2c1N)CCC3	tim10-1 inh 40 | tim10-1 confirm inactive
COC(=O)CCn1c(C)cc(C(=O)COc2ccccc2C(N)=O)c1C	none
C=CCNC(=S)N/N=C/c1ccc(N(CC)Cc2ccccc2)cc1	none
Cc1ccc(-c2csc3ncnc(Oc4ccc5c(C)cc(=O)oc5c4)c23)cc1	none
O=C(c1ccco1)N(Cc1cccc(Br)c1)C1CCS(=O)(=O)C1 (centres undefined)	none
O=C(Nc1cccc(N2C(=O)C=CC2=O)c1)c1cccs1	tim10-1 inh 63 (no result: NALP1 yeast inh) | tim10-1 confirm 57
CN(C)/N=C/C=C1\CCC/C(=C\c2ccc(F)c(F)c2)C1=O	tim10-1 inh 46 | tim10-1 confirm 48

Source: PubChem
